Experiment [1] can be described thus: Viability qHTS for spleen associated tyrosine kinase inhibitor (SYKi) naive MV4-11 cells (AID 1963823). Further: nearly all actives have a fitted effect of over 40% in size. The following applies: MV4-11 AML viability, CellTiter-Glo luminescence, 72 h; series mostly up to 45 µM. The essentials:
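qHTS, SYK inhibitor-naive MV4-11; 500 cells/well; 72 hr compound exposure, 37 C; CellTiter-Glo added, 10 min RT; luminescence read.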

The nature of experiment [2]: Cellular viability qHTS for adrenocortical cancer (ACC) cell line SW-13 (AID 1963989). Further: nearly all actives have a fitted effect of over 65% in size.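 On activity (max response): cells grown in serum-free medium with ITS supplement; on the % scale 0 is the no-effect control and ±100 the full control effect.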 The conditions noted are these: SW-13 ACC cells viability, CellTiter-Glo, 48 h; activity (max response): stronger effect = lower value. The essentials: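 SW-13 cells in ITS-supplemented serum-free DMEM were plated overnight, then exposed for 48 h at 37C to compound titrations (up to 46 uM final). Viability was read by CellTiter-Glo luminescence; four-parameter logistic fits gave IC50 and efficacy.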
For orientation: qHTS replaces the single test concentration by a dilution series.

The nature of experiment [3]: Cellular viability qHTS for adrenocortical cancer (ACC) cell line NCI-H295R (AID 1963990). Further: nearly all actives have a fitted effect of over 60% in size. The following applies: CellTiter-Glo ATP luminescence, 48 h; series mostly up to 46.1 µM. The essentials: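 Luminescent ATP read-out (CellTiter-Glo, 20 min RT) after 48 h drug exposure of NCI-H295R cells; a titration up to 46 uM final. Data normalized to doxorubicin (100% inhibition) and DMSO (0%); 4-parameter fit gives IC50, max response.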

“And” between values parts separate entries of the source, which are not always exact repeats. Equal entries are not always repeated. Results filed as inconclusive are left out. A number with no mark means an inactive call. The source made the active and inactive calls. The call rests on the fitted dose curve; in most records, active means well fitted curve in the direction sought with a large enough effect; inconclusive means small, poorly fitted or top-dose-only effect, or another doubt; inactive means no such curve, though single readings can be large; an effect the other way counts as inactive or inconclusive.
Potency means the concentration at half of the fitted maximal effect.

Consider `CC1=C(/C=C/C(C)=C/C=C/C(C)=C/C=C/C=C(C)/C=C/C=C(C)/C=C/C2=C(C)CCCC2(C)C)C(C)(C)CCC1`, for which the Potency in experiment [1] was 23.5 µM (active). Also, the activity (max response) in experiment [2] was -7.78%. For the same compound, the Potency result in experiment [3] was “inactive”.

For the compound `Cc1ncc(CO)c(CN)c1O`, the Potency entry in experiment [1] and in experiment [3] was “inactive” in each case. The activity (max response) in experiment [2] was 7.61%.

On to `COc1ccc(C(=O)C2CCN(CC(=O)N(Cc3nc4c(c(=O)[nH]3)COCC4)CC3CC3)CC2)cc1`, for which the Potency result in experiment [1] and in experiment [3] was “inactive” in each case. Further, the activity (max response) in experiment [2] is 0.295%.

`C[C@]12C=CC(=O)C=C1[C@@H](F)C[C@@H]1[C@@H]2[C@@H](O)C[C@@]2(C)[C@H]1CC[C@]2(O)C(=O)CO`: the Potency entry in experiment [1] and in experiment [3] was “inactive” each time. For the same compound, the activity (max response) in experiment [2] was 7.4%.

For `Cc1c(F)cccc1NC(=O)Nc1ccc(Cl)c(S(=O)(=O)[C@H]2CCCNC2)c1O`, the Potency result in experiment [1] and in experiment [3] was “inactive” each time. Besides, the activity (max response) in experiment [2] was -7.46%.

For `CCC(=O)NS(=O)(=O)c1ccc(-c2c(-c3ccccc3)noc2C)cc1`, the Potency entry in experiment [1] and in experiment [3] was “inactive” throughout. The activity (max response) in experiment [2] is -1.9%.

Take `CSC[C@H]1CN(Cc2c[nH]c3c(N)ncnc23)C[C@@H]1O`: the Potency result in experiment [1] and in experiment [3] was “inactive” in each case. For the same compound, in experiment [2], the activity (max response) was -14.7%.

Turning to `CCCCNc1ncc2c(-c3ccc(F)cc3)nn(CC3CCC(N)CC3)c2n1` (stereo not drawn), the Potency was 0.008 µM (active) in experiment [1], 11.3 µM (active) in experiment [2] and 7.15 µM (active) in experiment [3].

For `COc1ccc(C(=O)N2CCN(c3ccc4c(c3)CCC(=O)N4)CC2)cc1OC`, the Potency result in experiment [1] and in experiment [3] was “inactive” throughout. For the same compound, the activity (max response) in experiment [2] was 5.3%.

In the case of `COc1cc(N2CCN(C(C)=O)CC2)ccc1Nc1ncc(Cl)c(Nc2ccc(N3CCN(C(C)=O)CC3)cc2OC)n1`, the Potency in experiment [1] is 291 nM (active) and 372 nM (active); in experiment [2] it was 25.1 µM (active); in experiment [3], 12.6 µM (active).

With `CCCCOc1cc(C(=O)OCCN(CC)CC)ccc1N`, the Potency result in experiment [1] and in experiment [3] was “inactive” throughout. Further, the activity (max response) in experiment [2] was -10.3%.

Regarding `COC(=O)[C@@H]1[C@H]2C[C@H]3c4[nH]c5ccccc5c4CCN3C[C@@H]2CC[C@@H]1O`, the Potency result in experiment [1] and in experiment [3] was “inactive” throughout. Besides, the activity (max response) in experiment [2] is -16.5%.

`CN(C)CCCN1c2ccccc2Sc2ccc(Cl)cc21`: the Potency in experiment [1] was 10.6 µM (active); in experiment [2] it was 14.6 µM (active); in experiment [3], 18.4 µM (active).

As for `Cc1cc(O)cc2c1O[C@](C)(CCC[C@H](C)CCC[C@H](C)CCCC(C)C)CC2`, the Potency entry in experiment [1] and in experiment [3] was “inactive” in each case. Further, in experiment [2], the activity (max response) is 7.62%.

`COC(=O)N(C)c1c(N)nc(-c2nn(Cc3ccccc3F)c3ncccc23)nc1N`: the Potency entry in experiment [1] and in experiment [3] was “inactive” each time. Also, the activity (max response) in experiment [2] is -4.16%.

Consider `O=C1Cc2cc(Cl)ccc2N1`, for which the Potency result in experiment [1] and in experiment [3] was “inactive” each time. In addition, in experiment [2], the activity (max response) was 11.1%.

Take `CCOC(=O)[C@H](CCc1ccccc1)N[C@@H](C)C(=O)N1Cc2cc(OC)c(OC)cc2C[C@H]1C(=O)O`: the Potency entry in experiment [1] and in experiment [3] was “inactive” each time. The activity (max response) in experiment [2] was 2.85%.

Consider `CN1[C@@H]2CC(OC(=O)[C@H](CO)c3ccccc3)C[C@H]1[C@@H]1O[C@@H]12` (stereo partly drawn), for which the Potency entry in experiment [1] and in experiment [3] was “inactive” each time. The activity (max response) in experiment [2] was 1.78%.

`C/C=C/C(=O)N(CC)c1ccccc1C`: the Potency entry in experiment [1] and in experiment [3] was “inactive” each time. Besides, the activity (max response) in experiment [2] is 5.92% and 3.5%.

As to `CCO[C@@H]1OC(=O)C[C@@H]1NC(=O)[C@@H]1CCCN1C(=O)[C@@H](NC(=O)c1ccc(N)c(Cl)c1)C(C)(C)C`, the Potency result in experiment [1] and in experiment [3] was “inactive” each time.

`[2H]c1nc(C)nc([2H])c1-c1cc(NC[C@@H](C)c2cccc3c(C(=O)NC)ccnc23)ncn1`: the Potency result in experiment [1] and in experiment [3] was “inactive” throughout. Also, the activity (max response) in experiment [2] is 14.2%.

In the case of `CC(Cc1ccccc1)(NC(=O)CN)c1ccccc1` (stereo not drawn), the Potency result in experiment [1] and in experiment [3] was “inactive” throughout. Moreover, the activity (max response) in experiment [2] was 8.44%.

On to `CC(C)C[C@H](NC(=O)[C@@H](O)[C@H](N)Cc1ccccc1)C(=O)O`, for which the Potency result in experiment [1] and in experiment [3] was “inactive” throughout. Also, the activity (max response) in experiment [2] is 9.42%.

In the case of `CO[C@@H]1[C@@H](OC)[C@H](C)[C@@](O)(CC(=O)O)O[C@H]1[C@H](C)[C@H]1O[C@@]2(CC[C@@](C)([C@H]3CC[C@@](C)([C@@H]4O[C@@H]([C@H]5O[C@](C)(O)[C@H](C)C[C@@H]5C)C[C@@H]4OC4C[C@H](OC)[C@@H](OC)[C@H](C)O4)O3)O2)C[C@H](O)[C@H]1C` (stereo partly drawn), the Potency was 0.376 µM (active) in experiment [1], 1.46 µM (active) in experiment [2] and 1.16 µM (active) in experiment [3].

`COC(=O)[C@@H]1CC2=CC(=O)CC[C@]2(C)[C@@]23O[C@@H]2C[C@@]2(C)[C@@H](CC[C@@]24CCC(=O)O4)[C@H]13`: the Potency result in experiment [1] and in experiment [3] was “inactive” each time. The activity (max response) in experiment [2] was -0.519% and -3.74%.

As to `COCCOC(=O)N1CCN(S(=O)(=O)c2cc(F)c(Oc3ccc(Cl)cc3)c(F)c2)C(C(=O)NO)C1` (stereo not drawn), the Potency was 5.9 µM (active) in experiment [1], 5.01 µM (active) in experiment [2] and 2.82 µM (active) in experiment [3].

For the compound `O=C1NC(=O)C(c2ccccc2)(c2ccccc2)N1`, the Potency result in experiment [1] and in experiment [3] was “inactive” each time. In addition, in experiment [2], the activity (max response) is -5.02%.

Regarding `N#CC1(c2ccc(F)cc2)CCC(=O)CC1`, the Potency entry in experiment [1] and in experiment [3] was “inactive” in each case. The activity (max response) in experiment [2] is 6.7%.

(Values after PubChem BioAssay (NCATS).)
